System: Vero E6 infected with SARS-CoV-2
Test: inhibition of SARS-CoV-2 cytopathic effect; higher = more antiviral protection, active = above 15
Details: 48 h

Measured: inhibition of SARS-CoV-2 cytopathic effect

Clc1cccc(Cl)c1NC1=NCCN1 [clonidine]
inactive: 1 nM -0.43% | 8.33 nM -2.8% | 100 nM -3.01% | 833.33 nM 0.52% | 10000 nM -5.58%

O=C(O)c1cc(C(=O)O)c(C(=O)N(Cc2cccc(Oc3ccccc3)c2)[C@H]2CCCc3ccccc32)cc1C(=O)O
inactive: 1 nM 0.03% | 8.33 nM -0.1% | 100 nM -1.42% | 833.33 nM -0.62% | 10000 nM 0.42%

CC(=O)OCC(=O)NCCCOc1cccc(CN2CCCCC2)c1 [roxatidine-acetate]
inactive: 1 nM -0.88% | 8.33 nM 2.22% | 100 nM -0.37% | 833.33 nM 1.86% | 10000 nM 2.34%

CN1[C@@H]2CC[C@H]1C[C@@H](OC(=O)C(CO)c1ccccc1)C2 (stereo not given in full)
inactive: 1 nM -2.22% | 8.33 nM -2.93% | 100 nM 1.96% | 833.33 nM 0.7% | 10000 nM 0.64%

CC[C@@]1(O)C(=O)OCc2c1cc1n(c2=O)Cc2cc3c(CN(C)C)c(O)ccc3nc2-1 [topotecan]
inactive: 1 nM 0.54% | 8.33 nM 1.66% | 100 nM -1.53% | 833.33 nM -6.88% | 10000 nM -15.3%

Cc1c(NC(=O)c2cccnc2)c(=O)n(-c2ccccc2)n1C [nifenazone]
inactive: 1 nM -4.14% | 8.33 nM 0.87% | 100 nM 1.34% | 833.33 nM -1.46% | 10000 nM 0.61%

O=C[C@H](O)[C@@H](O)[C@H](O)CO [xylose]
inactive: 1 nM 2.36% | 8.33 nM 1.7% | 100 nM -0.84% | 833.33 nM -1.64% | 10000 nM -4.41%

CCCCCC(O)CCCC(=O)O (stereo not given)
inactive: 1 nM -2.76% | 8.33 nM -6.54% | 100 nM -3.55% | 833.33 nM -1.75% | 10000 nM -6.15%

O=C(Nc1ccccc1)c1cc([N+](=O)[O-])ccc1Cl
inactive: 1 nM 1.34% | 8.33 nM 2.14% | 100 nM 0.85% | 833.33 nM -0.67% | 10000 nM -0.39%

Nc1c(CC(=O)O)cccc1C(=O)c1ccc(Br)cc1 [bromfenac]
inactive: 1 nM -1.88% | 8.33 nM 0.84% | 100 nM -0.8% | 833.33 nM -0.93% | 10000 nM -0.48%

CC(=O)c1ccc2c(c1)C(=O)C1(CC1)O2 [spizofurone]
inactive: 1 nM -4.51% | 8.33 nM 5.43% | 100 nM 0.26% | 833.33 nM 0.65% | 10000 nM 2.1%

CCC(=O)NO
inactive: 1 nM 3% | 8.33 nM 3.18% | 100 nM 1.27% | 833.33 nM 1.39% | 10000 nM 2.29%

CC#CCC(C)[C@H](O)/C=C/[C@@H]1[C@H]2C/C(=C/CCCC(=O)O)C[C@H]2C[C@H]1O (stereo not given in full) [iloprost]
inactive: 1 nM -0.22% | 8.33 nM -1.1% | 100 nM -0.18% | 833.33 nM -2.21% | 10000 nM -1.94%

C=C1C(=O)O[C@@H]2[C@H]3C(C)=CC[C@@]34O[C@@]4(C)CC[C@@H]12 [arglabin]
inactive: 1 nM -2.02% | 8.33 nM 1.39% | 100 nM -0.31% | 833.33 nM -1.74%
active: 10000 nM 29.2%

O=[N+]([O-])c1cc2nc(O)c(O)nc2cc1[N+](=O)[O-]
inactive: 1 nM -4.28% | 8.33 nM -0.96% | 100 nM -0.81% | 833.33 nM -1.99% | 10000 nM 0.49%

Cn1ncc(Cl)c1-c1cc(C(=O)N[C@H](CN)Cc2cccc(F)c2)sc1Cl
inactive: 1 nM 0.2% | 8.33 nM -1.05% | 100 nM -0.95% | 833.33 nM -0.24% | 10000 nM -2.44%

CC(C)N(CCC(C(N)=O)(c1ccccc1)c1ccccn1)C(C)C (stereo not given) [disopyramide]
inactive: 1 nM -2.08% | 8.33 nM -2.32% | 100 nM -1.92% | 833.33 nM -0.48% | 10000 nM -5.17%

CCC(O)(CC(N)=O)c1ccccc1 (stereo not given) [3-hydroxy-3-phenylpentanamide]
inactive: 1 nM 1.46% | 8.33 nM 0.49% | 100 nM -0.1% | 833.33 nM -10.4% | 10000 nM 0.22%

NCCc1c[nH]c2ccc(O)cc12 [serotonin]
inactive: 1 nM -0.73% | 8.33 nM -0.57% | 100 nM 2.41% | 833.33 nM 2.28% | 10000 nM 0.37%

Oc1cc(O)c2c(c1)O[C@H](c1ccc(O)c(O)c1)[C@@H](O)C2 [cianidanol]
inactive: 1 nM -1.29% | 8.33 nM 0.71% | 100 nM -1.15% | 833.33 nM -0.95% | 10000 nM -2.3%

COc1ccc(-c2cc(C(F)F)nn2-c2ccc(S(N)(=O)=O)cc2)cc1F [deracoxib]
inactive: 1 nM 2.3% | 8.33 nM -0.35% | 100 nM 3.5% | 833.33 nM 2.29% | 10000 nM 2.18%

O=C(O)C[CH2][Ge](=[O])[O][Ge](=[O])[CH2]CC(=O)O [propagermanium]
inactive: 1 nM -0.42% | 8.33 nM 1.44% | 100 nM 3.85% | 833.33 nM -0.73% | 10000 nM -2.33%

CC(C)C(=O)Nc1ccc([N+](=O)[O-])c(C(F)(F)F)c1 [flutamide]
inactive: 1 nM -1.61% | 8.33 nM -1.6% | 100 nM -3.44% | 833.33 nM -2.92% | 10000 nM -5.12%

COC(=O)[C@H](CC(C)C)NC(=O)[C@@H](N)CC(C)C [leucylleucine-methyl-ester]
inactive: 1 nM -2.04% | 8.33 nM 0.78% | 100 nM -1.7% | 833.33 nM -0.61% | 10000 nM -0.55%

C[C@]12CC[C@@H]3c4ccc(O)cc4CC[C@H]3[C@@H]1CC[C@@H]2O [estradiol]
inactive: 1 nM 1.43% | 8.33 nM 2.24% | 100 nM -0.69% | 833.33 nM -2.04% | 10000 nM -1.69%

c1ccc(C(NCCNC(c2ccccc2)c2ccccc2)c2ccccc2)cc1
inactive: 1 nM -3.48% | 8.33 nM -3.4% | 100 nM 3.81% | 833.33 nM 2.97% | 10000 nM -0.01%

COc1ccccc1CN[C@H]1CCCN[C@H]1c1ccccc1
inactive: 1 nM -0.59% | 8.33 nM -1.96% | 100 nM 2.38% | 833.33 nM -1.82% | 10000 nM -3.19%

CN[C@@H]1[C@H](O[C@H]2[C@H](O[C@H]3[C@H](O)[C@@H](O)[C@H](NC(=N)N)[C@@H](O)[C@@H]3NC(=N)N)O[C@@H](C)[C@]2(O)CO)O[C@@H](CO)[C@H](O)[C@H]1O [dihydrostreptomycin]
inactive: 1 nM 0.2% | 8.33 nM -0.04% | 100 nM -0.21% | 833.33 nM 0.85% | 10000 nM -0.41%

CC(=O)CC(c1ccccc1)c1c(O)c2ccccc2oc1=O (stereo not given) [warfarin]
inactive: 1 nM -10.1% | 8.33 nM -9.65% | 100 nM -9.92% | 833.33 nM -10.1% | 10000 nM -14.2%

Cc1ccc(-c2ncc(Cl)cc2-c2ccc(S(C)(=O)=O)cc2)cn1 [etoricoxib]
inactive: 1 nM 2.49% | 8.33 nM 0.25% | 100 nM -0.65% | 833.33 nM -1.22% | 10000 nM -1.11%

CC1(C)CC(=O)c2c(C(F)(F)F)nn(-c3ccc(C(N)=O)c(N[C@H]4CC[C@H](O)CC4)c3)c2C1
inactive: 1 nM 1.9% | 8.33 nM 1.97% | 100 nM -3.3% | 833.33 nM -1.33% | 10000 nM -0.66%

CCCC(CCC)C(=O)Nc1ccn([C@@H]2O[C@H](CO)[C@@H](O)C2(F)F)c(=O)n1
inactive: 1 nM -0.06% | 8.33 nM -1.71% | 100 nM -2.25% | 833.33 nM -0.4% | 10000 nM -4.21%

CCc1cnn2c(NCc3ccc[n+]([O-])c3)cc(N3CCCC[C@H]3CCO)nc12 [dinaciclib]
inactive: 1 nM 1.49% | 8.33 nM -1.48% | 100 nM -3.71% | 833.33 nM -9.46% | 10000 nM -8.75%

O=C1C=Cc2cc(Br)ccc2C1=O [bonaphthone]
inactive: 1 nM -0.83% | 8.33 nM 0.78% | 100 nM -2.18% | 833.33 nM -1.56% | 10000 nM -2.53%

CO[C@@]1(NC(=O)C(C(=O)O)c2ccc(O)cc2)C(=O)N2C(C(=O)O)=C(CSc3nnnn3C)CO[C@@H]21 (stereo not given in full) [moxalactam]
inactive: 1 nM 1.45% | 8.33 nM -1.13% | 100 nM -0.85% | 833.33 nM -1.15% | 10000 nM 1.01%

Cc1nc2ccccn2c(=O)c1CCN1CCC(C(=O)c2ccc(F)cc2)CC1 [pirenperone]
inactive: 1 nM 1.65% | 8.33 nM 1.73% | 100 nM -0.8% | 833.33 nM 1.4% | 10000 nM 0.69%

CC(C)(C)c1cc(C(C)(C)C)c2c(c1)C(O)(C(F)(F)F)C(=O)O2 (racemic)
inactive: 1 nM 5.52% | 8.33 nM 2.66% | 100 nM 4.61% | 833.33 nM -0.2% | 10000 nM -1.15%

O[C@@](Cc1nc(CC2(C(F)(F)F)CC2)c[nH]1)(c1ccc(-n2cccn2)cc1)C(F)(F)F
inactive: 1 nM 0.23% | 8.33 nM -0.02% | 100 nM 0.57% | 833.33 nM -0.43% | 10000 nM -2.55%

COC(=O)C1=CO[C@@H](O)[C@@H]2C(CO)=CC[C@H]12 [genipin]
inactive: 1 nM -1.26% | 8.33 nM 1% | 100 nM 0.94% | 833.33 nM -0.49% | 10000 nM -0.89%

Cc1ccccc1CN1C(=O)C2=C(CCN(Cc3ccccc3)C2)N2CCN=C12
inactive: 1 nM 0.63% | 8.33 nM 0.83% | 100 nM 0.4% | 833.33 nM 3.83% | 10000 nM 0.84%
